Screening data: PubChem, Sanford-Burnham Center for Chemical Genomics
SENP8 block-1 = SENP8 protease inhibitors, primary screen, biochemical, luminescence | Sentrin-specific protease 8 (Homo sapiens), Q96LD8 | purified SENP8, Z-RLRGG-aminoluciferin cleavage | inhibition, % at 10 µM | 1.2% of 330,000 active; in the data active means inhibition above about 50%
SENP6 block = SENP6 protease inhibitors, primary screen, biochemical, luminescence, uHTS. Sentrin-specific protease 6 (Homo sapiens), Q9GZR1. Recombinant SENP6 catalytic domain, aminoluciferin luminescence. inhibition, % at 10 µM. 1.8% of 330,000 active;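 active means inhibition above about 50% at the single tested dose, limit read from the data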;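 further: plate controls were DMSO wells with enzyme for no effect and DMSO wells lacking enzyme for full effect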
Target sequence (Q9GZR1 628-1112 limits assumed): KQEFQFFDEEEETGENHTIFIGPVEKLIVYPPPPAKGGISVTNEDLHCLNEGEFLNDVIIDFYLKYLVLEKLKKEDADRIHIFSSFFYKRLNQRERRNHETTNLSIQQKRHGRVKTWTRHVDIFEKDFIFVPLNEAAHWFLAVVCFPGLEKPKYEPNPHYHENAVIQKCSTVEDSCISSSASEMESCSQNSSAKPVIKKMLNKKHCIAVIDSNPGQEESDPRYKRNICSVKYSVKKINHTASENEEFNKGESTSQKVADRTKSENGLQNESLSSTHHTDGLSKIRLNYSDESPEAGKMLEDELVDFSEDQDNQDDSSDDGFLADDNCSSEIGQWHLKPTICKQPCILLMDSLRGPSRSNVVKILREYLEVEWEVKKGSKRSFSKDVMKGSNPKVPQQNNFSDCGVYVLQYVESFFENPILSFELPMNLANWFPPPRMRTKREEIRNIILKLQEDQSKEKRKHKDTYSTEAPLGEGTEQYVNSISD
C8 TRAIL sens = viability loss with TRAIL in NB7+C8 cells, primary screen, TRAIL sensitizer project, cell-based, ATPlite luminescence; inhibition (viability loss, TRAIL sensitization), % at 10 µM; 1% of 360,000 active; AID 624354, 2012;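 active means compounds causing at least 50% loss of cell viability in the single-dose screen, relative to plate controls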
SENP7 inh = SENP7 protease inhibitors, primary screen, biochemical, luminescence, uHTS; Sentrin-specific protease 7 (Homo sapiens), Q9BQF6; recombinant SENP7, Z-RLRGG-aminoluciferin luminescence, 40 min; inhibition, % at 5 µM; 1.5% of 330,000 active;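 active means inhibition above about 50% at the single test dose, limit read from the data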;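 further: plate controls were DMSO with enzyme for no effect and no enzyme buffer wells for full effect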
PPC-1+TRAIL kill = compounds killing PPC-1 cancer cells with TRAIL present, primary screen, TRAIL potentiator project, ATPLite luminescence, uHTS | PPC-1 cells + TRAIL, ATPLite viability luminescence | cell killing (% activity), % at 4 µM or 5 µM | 0.41% of 220,000 active | AID 1443, 2008;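 active means cell killing above 50% in the first pass at 4 µM, then a duplicate retest at 5 µM averaging 50% or more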;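 further: plate controls were cells with TRAIL plus DMSO for no effect and medium-only wells lacking cells for full effect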
SENP8 block-2 = human SENP8 protease inhibitors, primary screen, biochemical, fluorescence, Nedd8 protein substrate, uHTS; Sentrin-specific protease 8 (Homo sapiens), Q96LD8; inhibition, % at 20 µM; 0.64% of 360,000 active; recombinant SENP8; in the data active means inhibition mostly above about 40%, no sharp cut-off; inactive means mostly below about 27%
PPC1 cytotox = cytotoxicity in PPC-1 cells, confirmation, cytotoxicity control for TRAIL apoptosis potentiator project, cell-based, ATP content luminescence. shares compounds with PPC-1+TRAIL kill. PPC-1 viability, ATPlite luminescence, overnight. cytotoxicity, % at 5 µM. 50% of 1,200 active. AID 1447, 2008;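 active means reconfirmed compounds whose average cytotoxicity reaches 50% or more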;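 further: 0% = DMSO-treated cells and 100% = wells holding medium but no cells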
SENP8 confirm = SENP8 protease inhibitors, retest, confirmation, biochemical, luminescence, single concentration. inhibition, % at 12.5 µM. 40% of 6,200 active. shares compounds with SENP7 inh. Recombinant SENP8, Z-RLRGG-aminoluciferin luminescence, 60 min;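 active means mean inhibition across replicates above about 50%, limit read from the data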
SENP6 conf = SENP6 protease inhibitors, confirmation, biochemical, luminescence, single concentration. shares compounds with SENP7 inh. recombinant SENP6, Z-RLRGG-aminoluciferin luminescence. inhibition, % at 12.5 µM. 58% of 6,200 active. AID 488915, 2010
SENP7 confirm = SENP7 protease inhibitors, retest, confirmation, biochemical, luminescence, single concentration | shares compounds with SENP7 inh | recombinant SENP7, Z-RLRGG-aminoluciferin luminescence, 40 min | inhibition, % at 12.5 µM | 69% of 6,200 active | AID 488917, 2010
Casp3 SENP sel = caspase-3 protease inhibitors, confirmation, selectivity assay for SENP inhibitor project, biochemical, single concentration; shares compounds with SENP7 inh; purified caspase-3, Z-DEVD-aminoluciferin luminescence, 60 min; inhibition, % at 12.5 µM; 60% of 6,200 active; AID 488918, 2010;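 active means mean inhibition above about 50%, limit read from the data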;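 further: plate controls were enzyme with DMSO for no effect and wells without caspase-3 for full effect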
Luc interf = counter-screen for SENP inhibitors: luminescence interference | shares compounds with SENP7 inh | Pre-incubated SENP8/Z-RLRGG-aminoluciferin, luciferase luminescence interference | inhibition, % at 12.5 µM | 39% of 6,200 active;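 active means mean inhibition above about 50% when retested at one dose, limit read from the data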;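 further: plate controls were DMSO wells with completed reaction for no effect and substrate without enzyme for full effect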
* marks the source's active call; other numbers are inactive results; i = inactive; nt = no result shown. Shown are actives, neighbours in structure and some others; about 3% of the full set was active somewhere.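 How the source made its calls, unless noted: active means mean inhibition above about 50% in the one-dose retest (limit read from the data); inactive means the rest.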

SMILES | SENP8 block-1 | SENP6 block | C8 TRAIL sens | SENP7 inh | PPC-1+TRAIL kill | SENP8 block-2 | PPC1 cytotox | SENP8 confirm | SENP6 conf | SENP7 confirm | Casp3 SENP sel | Luc interf
O=C(O)c1ccc(NC2=C(Cl)C(=O)c3ccccc3C2=O)cc1 | 17 | -2 | 22 | 14 | 25 | -164 | nt | nt | nt | nt | nt | nt
CCCCN(C)C(=O)c1cc2cc3ccc(OC)cc3nc2s1 | 91* | 91* | 68* | 95* | 37 | -334 | 36 | 91* | 97* | 101* | 96* | 54*
Cc1ccc([C@H]2C(C(=O)O)=CCN2S(=O)(=O)c2ccc(C)cc2)cc1 | nt | nt | 13 | nt | nt | 11 | nt | nt | nt | nt | nt | nt
Cc1ccc(C(=O)Nc2cc3ccccc3oc2=O)cc1 | 89* | 91* | 82* | 98* | 72* | -304 | 72* | 33 | 33 | 18 | 56* | 6
O=C(Nc1nc2c(s1)CN(Cc1ccccc1)CC2)C1CCC1 | 4 | 20 | 1 | 6 | 12 | -237 | nt | nt | nt | nt | nt | nt
Clc1ccc(OCc2nc(-c3ccncc3)no2)c(Br)c1 | 22 | 34 | 22 | 15 | 23 | 5 | nt | nt | nt | nt | nt | nt
Cn1cc([C@@H]2C[C@H]3CN(Cc4cccc(Cl)c4)C(=O)[C@]34CCCN24)c2ccccc21 | -18 | -4 | -4 | -1 | 4 | -27 | nt | nt | nt | nt | nt | nt
O=C(Nc1cccc(-c2ccc(N3CCOCC3)nn2)c1)c1ccccc1 | 5 | 27 | 37 | 26 | nt | -18 | nt | nt | nt | nt | nt | nt
CC(C)(C)c1ccc(OCC(=O)Nc2cccc(S(=O)(=O)NC3=NCCCCC3)c2)cc1 | 10 | 5 | 6 | 3 | nt | 14 | nt | nt | nt | nt | nt | nt
CC(C)c1ccc(NC(=O)Nc2nc(C(N)c3ccccc3)cs2)cc1 (configuration not stated) | nt | nt | 27 | nt | nt | 3 | nt | nt | nt | nt | nt | nt
COC(=O)c1ccccc1NC(=O)Cn1c(CCC(=O)O)ccc1-c1cccs1 | -3 | -5 | 7 | -2 | 7 | -52 | 15 | nt | nt | nt | nt | nt
O=C1c2cccc3cccc(c23)C(=O)N1/N=C/c1ccc(O)cc1O | -9 | -21 | -2 | -8 | -3 | 14 | nt | nt | nt | nt | nt | nt
Oc1ccc(/C=C/c2ccc3ccccc3n2)cc1 | 98* | 101* | 72* | 102* | 56* | -395 | 56* | 100* | 100* | 103* | 99* | 98*
COc1ccc(C(=O)Nc2ccc3c(c2)OCCO3)cc1 | 70* | 73* | 72* | -15 | 75* | 22 | 73* | 81* | 81* | 97* | 91* | 83*
Cc1ccsc1/C=N/NC(=O)c1ccc2c(c1)OCCO2 | 65* | 79* | 76* | 83* | 54* | 7 | 63* | 84* | 79* | 95* | 90* | 81*
CCc1nc2c(OCc3cc(Cl)cc(Cl)c3)cccn2c1N(C)C(=O)c1cccc(OC)c1 | nt | nt | 6 | nt | nt | -7 | nt | nt | nt | nt | nt | nt
